# Data as given in PubChem BioAssay (NCATS).
# Values without a mark were called inactive. Results filed as inconclusive are left out. Entries that show only a call come without a potency. Activity calls are given as the source filed them. Unless noted, calls follow the shape of the dose curve; as a rule, active = well fitted curve in the direction sought with a large enough effect; inconclusive = small, poorly fitted or top-dose-only effect, or another doubt; inactive = no such curve, though single readings can be large; an effect the other way counts as inactive or inconclusive.
# Key:
# [1] = molecular target: Glucocorticoid receptor (Homo sapiens) (UniProt P04150); experiment: GR-GFP Redistribution (AID 450;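 active = compounds whose dose series gives a full or clear partial fitted curve of increased nuclear translocation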; also: potency is read from the fitted curve at half-maximal effect); conditions: U2OS GR-GFP nuclear translocation, laser cytometry, 2 h
# Glucocorticoid receptor (Homo sapiens), sequence (P04150 whole entry, looked up, the tested form may be a part): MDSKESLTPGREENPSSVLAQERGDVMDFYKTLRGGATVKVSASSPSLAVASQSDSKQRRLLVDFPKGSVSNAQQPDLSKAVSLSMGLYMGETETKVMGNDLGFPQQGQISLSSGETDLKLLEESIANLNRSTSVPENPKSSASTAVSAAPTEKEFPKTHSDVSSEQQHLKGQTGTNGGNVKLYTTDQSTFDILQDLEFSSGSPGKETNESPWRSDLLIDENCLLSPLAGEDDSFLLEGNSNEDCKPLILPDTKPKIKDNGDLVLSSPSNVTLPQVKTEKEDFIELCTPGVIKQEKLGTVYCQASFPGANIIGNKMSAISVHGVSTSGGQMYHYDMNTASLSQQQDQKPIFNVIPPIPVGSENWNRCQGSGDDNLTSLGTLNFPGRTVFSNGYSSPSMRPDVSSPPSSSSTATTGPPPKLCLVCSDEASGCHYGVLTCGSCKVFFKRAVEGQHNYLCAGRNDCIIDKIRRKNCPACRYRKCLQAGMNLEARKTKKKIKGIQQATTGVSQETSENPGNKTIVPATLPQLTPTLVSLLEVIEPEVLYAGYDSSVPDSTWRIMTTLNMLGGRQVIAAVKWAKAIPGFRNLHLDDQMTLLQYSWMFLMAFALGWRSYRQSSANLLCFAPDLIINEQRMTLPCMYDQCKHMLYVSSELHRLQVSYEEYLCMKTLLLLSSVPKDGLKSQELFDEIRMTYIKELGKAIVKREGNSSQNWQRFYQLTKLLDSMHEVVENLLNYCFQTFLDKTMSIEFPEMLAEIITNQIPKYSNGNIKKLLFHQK
# [2] = molecular target: Glucocorticoid receptor (Homo sapiens) (UniProt P04150); experiment: GR-EFC Redistribution (AID 451; calls by dose curve; also: potency is read from the fitted curve at half-maximal effect); conditions: CHO-K1 GR-EFC translocation, beta-gal luminescence, 2 h
# Method in brief: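 CHO-K1 cells expressing nuclear EA and GR-ED fragments of b-gal; compounds titrated up to 46 uM final, 2 h at 37 C. GR nuclear translocation read as complemented b-gal luminescence after 1 h RT detection.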
# [3] = molecular target: Mitogen-activated protein kinase 10 (Mus musculus) (UniProt Q61831); experiment: JNK3 AlphaScreen Assay (AID 530; active = well fitted curve in either direction with a large enough effect, not every such curve was filed as active;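 also: kinase came from lysate of stimulated human HepG2 cells; signal reports phosphorylation of biotinylated GST-cJun 1-79 at Ser73 with 10 µM ATP; series mostly up to about 57 µM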)
# Method in brief: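 HepG2 lysate (IL-1b/TNFa pre-activated) + biotin-GST-cJun 1-79 + anti-pSer73 cJun; cpd titration, 15 min RT; ATP 10 uM start; Tris pH 7.6, MgCl2, DTT, vanadate; beads in EDTA buffer; AlphaScreen.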
# [4] = molecular target: Cytochrome P450 3A4 (Homo sapiens) (UniProt P08684); experiment: qHTS Assay for Inhibitors and Substrates of Cytochrome P450 3A4 (AID 884); also: nearly all actives have a fitted effect of over 50% in size; also: potency is read from the fitted curve at half-maximal effect
# Cytochrome P450 3A4 (Homo sapiens), sequence (P08684 whole entry, looked up): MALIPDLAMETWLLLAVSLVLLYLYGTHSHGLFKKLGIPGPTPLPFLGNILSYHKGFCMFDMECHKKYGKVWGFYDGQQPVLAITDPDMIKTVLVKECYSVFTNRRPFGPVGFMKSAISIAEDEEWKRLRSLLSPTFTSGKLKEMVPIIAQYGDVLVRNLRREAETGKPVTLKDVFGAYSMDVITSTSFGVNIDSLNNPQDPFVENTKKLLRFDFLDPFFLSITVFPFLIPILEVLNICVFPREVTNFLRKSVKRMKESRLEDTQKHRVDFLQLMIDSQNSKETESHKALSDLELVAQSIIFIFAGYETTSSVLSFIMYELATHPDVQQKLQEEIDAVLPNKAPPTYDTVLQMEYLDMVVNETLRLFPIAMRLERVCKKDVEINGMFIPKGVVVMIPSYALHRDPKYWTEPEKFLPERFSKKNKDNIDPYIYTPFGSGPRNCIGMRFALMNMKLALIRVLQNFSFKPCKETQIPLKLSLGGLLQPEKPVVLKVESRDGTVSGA
# Method in brief: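 Luminescent readout of luciferin produced by CYP3A4 (20 nM) dealkylation of Luciferin-PPXE, 25 uM (its KM). NADPH-driven reaction ran 60 min at RT after 10 min compound preincubation; data scaled to 57 uM ketoconazole as 100% inhibition.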
# [5] = molecular target: Cytochrome P450 3A4 (Homo sapiens) (UniProt P08684); experiment: qHTS Assay for Activators of Cytochrome P450 3A4 (AID 885); also: nearly all actives have a fitted effect of over 65% in size
# Method in brief: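 Activators are scored by enhanced luminescence from CYP3A4 conversion of luciferin-PPXE (25uM, equal to KM) to luciferin, after 60 min at RT with an NADPH-regenerating system.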
# [6] = molecular target: Cytochrome P450 2D6 (Homo sapiens) (UniProt P10635); experiment: qHTS Assay for Inhibitors and Substrates of Cytochrome P450 2D6 (AID 891); also: nearly all actives have a fitted effect of over 60% in size; also: potency is read from the fitted curve at half-maximal effect
# Cytochrome P450 2D6 (Homo sapiens), sequence (P10635 whole entry, looked up): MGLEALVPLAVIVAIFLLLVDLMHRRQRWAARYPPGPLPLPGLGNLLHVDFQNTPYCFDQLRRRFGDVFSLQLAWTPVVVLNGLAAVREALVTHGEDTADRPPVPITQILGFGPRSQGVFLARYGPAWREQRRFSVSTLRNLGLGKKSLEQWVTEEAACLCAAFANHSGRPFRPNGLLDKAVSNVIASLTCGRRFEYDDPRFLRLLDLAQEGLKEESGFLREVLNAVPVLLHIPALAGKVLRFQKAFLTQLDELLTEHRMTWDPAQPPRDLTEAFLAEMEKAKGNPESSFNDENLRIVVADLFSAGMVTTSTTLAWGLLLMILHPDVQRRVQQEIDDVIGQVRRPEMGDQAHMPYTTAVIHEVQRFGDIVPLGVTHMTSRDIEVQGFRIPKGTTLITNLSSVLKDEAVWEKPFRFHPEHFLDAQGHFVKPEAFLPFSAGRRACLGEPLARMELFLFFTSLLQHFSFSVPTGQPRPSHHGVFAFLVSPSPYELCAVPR
# Method in brief: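 Luminescent read-out of luciferin formed by 5 nM human CYP2D6 demethylating 30 uM Luciferin-ME EGE (Km level) over 60 min at room temperature after NADPH regeneration addition. Data normalized to full inhibition by 1.43 uM quinidine.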
# [7] = molecular target: Ubiquitin carboxyl-terminal hydrolase 1 (Homo sapiens) (UniProt O94782); experiment: Inhibitors of USP1/UAF1: Pilot qHTS (AID 504865);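 also: rhodamine fluorescence freed from ubiquitin-rhodamine substrate followed over time; top concentration of the series differs between compounds; nearly all actives have a fitted effect of over 35% in size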
# Ubiquitin carboxyl-terminal hydrolase 1 (Homo sapiens), sequence (O94782 whole entry, looked up): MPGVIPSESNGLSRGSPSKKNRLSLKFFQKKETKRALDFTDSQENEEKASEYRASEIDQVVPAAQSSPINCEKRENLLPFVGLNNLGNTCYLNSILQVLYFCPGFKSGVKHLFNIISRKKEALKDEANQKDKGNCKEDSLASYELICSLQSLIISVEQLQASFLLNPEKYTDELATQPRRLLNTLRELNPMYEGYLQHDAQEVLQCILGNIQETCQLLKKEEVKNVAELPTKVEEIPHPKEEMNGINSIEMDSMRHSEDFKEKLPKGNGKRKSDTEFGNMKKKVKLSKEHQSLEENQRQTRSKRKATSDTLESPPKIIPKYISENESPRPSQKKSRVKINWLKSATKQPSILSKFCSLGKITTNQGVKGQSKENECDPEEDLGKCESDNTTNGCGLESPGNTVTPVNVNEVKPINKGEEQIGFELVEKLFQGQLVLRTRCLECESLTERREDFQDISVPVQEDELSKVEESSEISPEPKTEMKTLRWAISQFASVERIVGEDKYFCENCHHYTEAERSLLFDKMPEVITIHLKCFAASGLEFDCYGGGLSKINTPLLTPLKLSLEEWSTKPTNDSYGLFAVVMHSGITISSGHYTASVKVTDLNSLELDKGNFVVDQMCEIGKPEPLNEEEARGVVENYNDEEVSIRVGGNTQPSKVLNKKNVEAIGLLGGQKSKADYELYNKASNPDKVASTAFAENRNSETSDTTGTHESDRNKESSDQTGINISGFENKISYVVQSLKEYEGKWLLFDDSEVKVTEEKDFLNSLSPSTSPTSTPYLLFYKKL
# Method in brief: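 Deubiquitinase activity followed as kinetic rhodamine fluorescence release from 150 nM Ub-Rho. 1 nM USP1/UAF1 with compound, after 15 min room-temperature preincubation, in HEPES pH 7.8 buffer containing TCEP, EDTA, BSA and Tween-20.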
# [8] = molecular target: DNA dC->dU-editing enzyme APOBEC-3G (Homo sapiens) (UniProt Q9HC16); experiment: qHTS for inhibitors of Vif-A3G interactions: Validation (AID 588379)
# DNA dC->dU-editing enzyme APOBEC-3G (Homo sapiens), sequence (Q9HC16 whole entry, looked up): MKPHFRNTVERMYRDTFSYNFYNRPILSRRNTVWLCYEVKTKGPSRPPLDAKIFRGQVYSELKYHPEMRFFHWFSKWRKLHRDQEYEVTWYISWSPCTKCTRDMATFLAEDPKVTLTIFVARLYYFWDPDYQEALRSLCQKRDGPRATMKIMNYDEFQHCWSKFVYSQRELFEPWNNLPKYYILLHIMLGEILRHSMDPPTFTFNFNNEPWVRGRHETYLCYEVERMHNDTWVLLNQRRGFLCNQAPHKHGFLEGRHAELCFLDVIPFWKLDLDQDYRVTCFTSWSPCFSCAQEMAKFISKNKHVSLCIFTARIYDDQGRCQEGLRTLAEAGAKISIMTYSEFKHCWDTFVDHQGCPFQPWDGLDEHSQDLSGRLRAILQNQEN
# Method in brief: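 Yellow fluorescence (Ex 488, Em 500-530) of Vif-coexpressing HeLa A3G-eYFP cells, scanned by Acumen cytometer, reports blocked A3G degradation. Cells plated at 700/well overnight at 37 deg C before compound addition, then a further overnight compound incubation at 37 deg C.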
# [9] = system: Zika virus NS2B-NS3 protease; experiment: Primary screen GU AMC qHTS for Zika virus inhibitors (AID 1347154); also: nearly all actives have a fitted effect of over 70% in size; also: potency is read from the fitted curve at half-maximal effect
# Method in brief: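 Unlinked Zika NS2B hydrophilic domain–NS3 protease complex at 25 nM in 10 mM Tris-HCl pH 8.0, 0.01% Tween 20, with an AMC peptide substrate. Fluorescence change (340/450 nm) over 15 min at room temperature, normalized to controls, fitted to 4-parameter Hill.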
# [10] = molecular target: Cytochrome P450 1A2 (Homo sapiens) (UniProt P05177); experiment: p450-cyp1a2 (AID 410; calls by dose curve; also: potency is read from the fitted curve at half-maximal effect)
# Cytochrome P450 1A2 (Homo sapiens), sequence (P05177 whole entry, looked up): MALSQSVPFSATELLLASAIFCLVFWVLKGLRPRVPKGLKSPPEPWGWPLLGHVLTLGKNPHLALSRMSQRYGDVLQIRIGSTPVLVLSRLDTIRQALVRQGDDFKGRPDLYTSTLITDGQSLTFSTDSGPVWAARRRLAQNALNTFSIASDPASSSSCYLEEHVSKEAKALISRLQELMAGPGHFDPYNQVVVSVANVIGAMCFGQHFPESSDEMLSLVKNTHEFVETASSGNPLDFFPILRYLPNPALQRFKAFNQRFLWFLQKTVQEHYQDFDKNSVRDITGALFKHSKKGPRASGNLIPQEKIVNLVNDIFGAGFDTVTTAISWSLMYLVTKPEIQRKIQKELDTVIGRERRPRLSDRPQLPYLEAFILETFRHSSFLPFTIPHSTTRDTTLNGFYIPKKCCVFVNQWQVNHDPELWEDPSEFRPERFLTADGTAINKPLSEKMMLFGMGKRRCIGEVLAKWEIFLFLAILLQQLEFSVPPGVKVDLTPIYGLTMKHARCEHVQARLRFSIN
# Method in brief: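 20nM CYP1A2, 100uM Luciferin-ME (=Km), 100mM KPO4; cpd 10 min RT; +NADPH regen, 60 min RT; stop/detect 20 min; luminescence. Normalized to furafylline 57 uM = full inhibition.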
# [11] = molecular target: 3',5'-cyclic-AMP phosphodiesterase 4B (Homo sapiens) (UniProt Q07343); experiment: qHTS Assay for Inhibitors of PDE-IV (AID 607; active = well fitted activation curve with a large enough effect in the main read-out, with a control signal flat, not every such curve was filed as active)
# 3',5'-cyclic-AMP phosphodiesterase 4B (Homo sapiens), sequence (Q07343 whole entry, looked up): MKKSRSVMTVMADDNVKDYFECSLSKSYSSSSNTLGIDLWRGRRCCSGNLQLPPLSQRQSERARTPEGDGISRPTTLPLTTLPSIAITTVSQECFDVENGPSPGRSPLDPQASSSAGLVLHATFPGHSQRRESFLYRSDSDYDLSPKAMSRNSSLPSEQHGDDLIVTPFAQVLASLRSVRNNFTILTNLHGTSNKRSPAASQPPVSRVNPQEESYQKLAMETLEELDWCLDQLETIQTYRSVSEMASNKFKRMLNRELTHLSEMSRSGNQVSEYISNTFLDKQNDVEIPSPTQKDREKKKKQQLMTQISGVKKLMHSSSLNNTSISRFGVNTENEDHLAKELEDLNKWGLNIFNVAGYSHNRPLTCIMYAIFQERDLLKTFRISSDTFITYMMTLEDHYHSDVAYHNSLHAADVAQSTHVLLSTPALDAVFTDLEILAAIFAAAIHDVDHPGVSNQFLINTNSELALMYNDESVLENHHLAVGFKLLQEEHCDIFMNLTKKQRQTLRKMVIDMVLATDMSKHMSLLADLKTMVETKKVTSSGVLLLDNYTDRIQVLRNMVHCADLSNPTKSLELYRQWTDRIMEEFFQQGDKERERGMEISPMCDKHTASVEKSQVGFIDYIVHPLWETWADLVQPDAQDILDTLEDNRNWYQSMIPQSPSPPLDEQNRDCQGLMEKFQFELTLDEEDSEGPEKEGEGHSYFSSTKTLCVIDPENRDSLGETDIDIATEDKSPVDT
# Method in brief: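 The readout is membrane depolarisation from a cAMP-sensing CNG channel, detected with a potential dye at ex 535/em 590. Cells were HEK293-derived (endogenous PDE-IV) at 1000 cells/well, titrated up to 22.9 uM final.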
# [12] = molecular target: Cytochrome P450 2C9 (Homo sapiens) (UniProt P11712); experiment: qHTS Assay for Inhibitors and Substrates of Cytochrome P450 2C9 (AID 883); also: nearly all actives have a fitted effect of over 60% in size; also: potency is read from the fitted curve at half-maximal effect
# Cytochrome P450 2C9 (Homo sapiens), sequence (P11712 whole entry, looked up): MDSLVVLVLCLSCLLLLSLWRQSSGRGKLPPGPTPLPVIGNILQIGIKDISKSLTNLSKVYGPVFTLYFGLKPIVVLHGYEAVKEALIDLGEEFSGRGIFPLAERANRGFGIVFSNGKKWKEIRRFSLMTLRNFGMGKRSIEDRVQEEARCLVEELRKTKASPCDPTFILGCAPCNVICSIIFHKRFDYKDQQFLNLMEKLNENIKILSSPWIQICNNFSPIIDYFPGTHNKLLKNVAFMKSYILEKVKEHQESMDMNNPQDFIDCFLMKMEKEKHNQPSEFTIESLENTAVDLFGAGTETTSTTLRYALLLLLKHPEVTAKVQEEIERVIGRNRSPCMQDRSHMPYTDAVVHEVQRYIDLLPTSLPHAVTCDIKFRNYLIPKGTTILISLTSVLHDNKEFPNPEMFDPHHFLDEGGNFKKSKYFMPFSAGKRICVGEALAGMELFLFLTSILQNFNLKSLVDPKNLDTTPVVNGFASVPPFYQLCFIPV
# Method in brief: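 Human CYP2C9 (10nM) with Luciferin-H at 100uM (its KM) in 25mM KPO4; compound preincubated 10 min at 37C, then NADPH regeneration for 60 min at 37C. Luciferin read by luminescence after detection reagent; normalized to 57uM sulphaphenazole as full inhibition.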
# [13] = molecular target: Cytochrome P450 2C19 (Homo sapiens) (UniProt P33261); experiment: qHTS Assay for Inhibitors and Substrates of Cytochrome P450 2C19 (AID 899); also: nearly all actives have a fitted effect of over 60% in size
# Method in brief: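 5 nM human CYP2C19 with 10uM Luciferin-H EGE (at KM) in 50mM KPO4, compound preincubated 10 min at 37C, then NADPH regeneration for 60 min at 37C. Luciferin read by luminescence after detection reagent; normalized to 57uM ketoconazole as full inhibition.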
structure (smiles),measurement,setting,value
O=C1CC2(CCCC2)CC(=O)N1CCCCNC[C@H]1COc2ccccc2O1,Potency,[1],> 46 µM
same,Potency,[2],> 46 µM
same,Potency,[3],inactive
same,Potency,[4],0.631 µM (active)
same,Potency,[5],inactive
same,Potency,[6],5.01 µM (active)
same,Potency,[7],inactive
same,Potency,[8],inactive
same,Potency,[9],inactive
C[N+](C)(C)CCCCCNCC12CC3CC(CC(C3)C1)C2,Potency,[10],inactive
same,Potency,[2],> 46 µM
same,Potency,[3],inactive
same,Potency,[11],inactive
same,Potency,[7],inactive
same,Potency,[8],inactive
same,Potency,[9],inactive
COc1cc(OC)c2cc(-c3ccncc3)cnc2c1,Potency,[10],0.2 µM (active)
same,Potency,[1],> 46 µM
same,Potency,[2],> 46 µM
same,Potency,[3],inactive
same,Potency,[11],inactive
same,Potency,[5],inactive
same,Potency,[8],inactive
same,Potency,[9],21.2 µM (active)
OC[C@H]1NC[C@@H](O)[C@@H](O)[C@H]1O,Potency,[10],inactive
same,Potency,[1],> 46 µM
same,Potency,[2],> 46 µM
same,Potency,[3],inactive
same,Potency,[11],inactive
same,Potency,[7],inactive
same,Potency,[8],inactive
same,Potency,[9],inactive
O=S(c1ccccc1)c1ccc2nnnn2n1 (centres undefined),outcome,[10],active
same,Potency,[3],inactive
same,outcome,[12],inactive
same,outcome,[4],inactive
same,outcome,[5],inactive
same,outcome,[6],inactive
same,outcome,[13],inactive
same,Potency,[8],inactive
same,Potency,[9],inactive
COc1cccc(NC(=O)/C=C\c2ccc(Cl)cc2)c1,Potency,[10],1 µM (active)
same,Potency,[1],> 46 µM
same,Potency,[2],> 46 µM
same,Potency,[11],inactive
same,Potency,[12],10 µM (active)
same,Potency,[4],12.6 µM (active)
same,Potency,[5],inactive
same,Potency,[6],inactive
same,Potency,[8],inactive
same,Potency,[9],inactive
CC(C)NC[C@@H](O)COc1ccccc1-n1cccc1,Potency,[10],3.98 µM (active)
same,Potency,[1],> 46 µM
same,Potency,[2],> 46 µM
same,Potency,[7],inactive
same,Potency,[8],inactive
same,Potency,[9],inactive
c1cc2c3c(c1)c1c(n3CCNC2)CCCC1,Potency,[1],> 46 µM
same,Potency,[2],> 46 µM
same,Potency,[7],inactive
same,Potency,[8],inactive
same,Potency,[9],inactive
Clc1cccc(C=NC=Nc2cccc(Cl)c2)c1,Potency,[10],0.631 µM (active)
same,Potency,[1],> 46 µM
same,Potency,[7],inactive
same,Potency,[8],inactive
same,Potency,[9],inactive
OC[C@@H]1O[C@@H](n2cnc3c(NC4CCCC4)ncnc32)[C@H](O)[C@H]1O,Potency,[10],inactive
same,Potency,[1],> 46 µM
same,Potency,[2],> 46 µM
same,Potency,[3],inactive
same,Potency,[11],inactive
same,Potency,[7],inactive
same,Potency,[8],inactive
same,Potency,[9],inactive
CCCCN1CCC[C@@H]1CNC(=O)c1cc(C#N)c2ccccc2c1OC,Potency,[1],> 46 µM
same,Potency,[2],> 46 µM
same,Potency,[3],inactive
same,Potency,[11],inactive
same,Potency,[7],inactive
same,Potency,[8],inactive
same,Potency,[9],inactive
CC(C)Oc1ccc2c(=O)c3cc(C(=O)O)ccc3oc2c1,Potency,[10],inactive
same,Potency,[1],> 46 µM
same,Potency,[2],> 46 µM
same,Potency,[3],inactive
same,Potency,[11],inactive
same,Potency,[8],inactive
same,Potency,[9],inactive
